Compound activity from PubChem BioAssay.
This excerpt belongs to a sample that is enriched for hits.
TbPYK inhibitor = T. brucei pyruvate kinase inhibition; Q57TT1; TbPYK enzyme, Kinase-Glo Plus ATP luminescence, 45 min; Potency, µM (doses to about 76.8 µM), inactives show top-dose activity, negative = inhibition, hits mostly inhibitors; 410,000 tested, 0.12% active; AID 624173; active = well fitted curve in the direction sought with a large enough effect; inconclusive = small, poorly fitted or top-dose-only effect, or another doubt; inactive = no such curve, though single readings can be large; an effect the other way counts as inactive or inconclusive; note: potency is the fitted concentration of half-maximal effect; % is set by controls: 0 for no effect and ±100 for the full control effect; nearly all actives have a fitted effect of over 50% in size
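Quantitative HTS: titrated library compounds versus trypanosomal pyruvate kinase in TEA buffer (pH 7.2) containing KCl, MgCl2, BSA and Tween-20. Reactions were initiated with ADP, 130 uM final. Kinase-Glo Plus luminescence was read after 45 min at RT.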
Shiga toxin inh = inhibitors of Shiga toxin in Vero cells; Vero cells, Shiga toxin protein synthesis inhibition reporter; inhibition, % at 38.7 µM; 290,000 tested, 9.2% active; in the data active = inhibition mostly above about 28%, no sharp cut-off; inactive = mostly below about 43%; note: 0% is about no effect
NS1 function inh = inhibitors of influenza NS1 protein function | Potency, µM (doses to about 46.1 µM), inactives show at the highest dose activity, positive = more growth | AID 2326 | 270,000 tested, 0.4% active; note: potency is the fitted concentration of half-maximal effect; actives are rising curves; nearly all actives have a fitted effect of over 50% in size
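OD600 was taken as the measure of yeast growth restored by compound in an NS1-expressing S. cerevisiae strain. Cells had been washed out of glucose medium and diluted 1:100 into galactose -URA medium, pH 6.0.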
LmPK inhibitor = blocks Leishmania mexicana pyruvate kinase activity. 290,000 tested, 0.37% active. Potency, µM (doses to about 57.5 µM), for the others: top-dose activity change, negative = inhibition, usual class: inhibitors. purified LmPK, Kinase-Glo ATP luminescence, 1 h; active = well fitted curve in the direction sought with a large enough effect; inconclusive = small, poorly fitted or top-dose-only effect, or another doubt; inactive = no such curve, though single readings can be large; an effect the other way counts as inactive or inconclusive; note: potency is the fitted concentration of half-maximal effect; % is set by controls: 0 for no effect and ±100 for the full control effect
Target sequence (Q27686 whole entry, looked up): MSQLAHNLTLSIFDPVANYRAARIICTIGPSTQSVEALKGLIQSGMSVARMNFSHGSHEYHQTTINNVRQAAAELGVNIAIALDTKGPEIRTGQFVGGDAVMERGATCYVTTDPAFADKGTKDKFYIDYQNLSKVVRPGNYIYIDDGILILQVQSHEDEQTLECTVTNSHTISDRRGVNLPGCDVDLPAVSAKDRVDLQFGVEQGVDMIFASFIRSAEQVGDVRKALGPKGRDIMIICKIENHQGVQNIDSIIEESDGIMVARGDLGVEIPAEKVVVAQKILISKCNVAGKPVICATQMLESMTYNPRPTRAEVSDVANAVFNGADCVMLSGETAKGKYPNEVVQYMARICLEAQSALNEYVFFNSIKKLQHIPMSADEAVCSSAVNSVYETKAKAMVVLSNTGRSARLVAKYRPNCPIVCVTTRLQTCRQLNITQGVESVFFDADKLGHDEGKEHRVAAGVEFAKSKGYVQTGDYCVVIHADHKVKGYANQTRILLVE
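Purified LmPK (0.1 nM) with 0.5 mM PEP and 0.1 mM ADP in imidazole buffer pH 7.2 with MgCl2/KCl, 1 h at room temperature. ATP formed was read by luciferase luminescence and normalized to no-enzyme and uninhibited controls.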
SARS PLP yeast = inhibitors of SARS-CoV papain-like protease in yeast | S. cerevisiae expressing SARS-CoV PLpro, growth rescue | Potency, µM (highest dose often 32.9 µM), for inactives: at the top dose activity, positive = growth rescue, usual class: activators | 330,000 tested, 0.19% active; note: potency is the fitted concentration of half-maximal effect; 0% is about no effect; nearly all actives have a fitted effect of over 55% in size
Cycloheximide cs = counter-screen hit for Shiga toxin inhibitors, cycloheximide | cell reporter, cycloheximide protein synthesis inhibition counterscreen | max response, % | 300,000 tested, 12% active | AID 2314; in the data active = max response mostly above about 13%, no sharp cut-off; inactive = mostly below about 14%; note: read at 38.3 µM for the half of the compounds with a filed dose; 0% is about no effect
Numbers without * were called inactive; ? = inconclusive; nt = no result shown; [ ] = another dose, or the depositor's remark. Unless noted, calls come from the whole dose curve.

SMILES	TbPYK inhibitor	Shiga toxin inh	NS1 function inh	LmPK inhibitor	SARS PLP yeast	Cycloheximide cs
CC1(C)Cc2c(cnn2-c2cccc(F)c2)C(NC(=O)CN2CCCC2=O)C1 (stereo not drawn)	2.8%	11.2*	17.7%	-1.4%	-1.6%	11.2*
O=C(OCc1nc2ccccc2s1)c1ccc(Br)o1	-5.4%	80.2*	nt	2.7%	-11.1%	28.2*
Cc1ccc(F)cc1NC(=O)CCc1c(C)nn(-c2ccc(N3CCOCC3)nn2)c1C	-3.3%	nt	nt	nt	nt	nt
CN(C(=O)CSc1nnc(Nc2ccccc2)s1)c1c(N)n(Cc2ccccc2)c(=O)[nH]c1=O	-6.5%	97.0	-3.8%	-0.6%	-5.3%	29.3*
CCN(C(=O)Cc1cccs1)c1nnc(-c2cccnc2)s1	-4.1%	48.4*	-11.6%	2.1%	-1.3%	28.3*
Cc1cc(C)cc(NC(=O)C(Cc2ccccc2)N2Cc3ccccc3C2=O)c1 (stereo not drawn)	-10.0%	nt	nt	nt	nt	nt
CC1(C(=O)OCC(=O)c2c[nH]c3ccccc23)CC1(Cl)Cl (stereo not drawn)	1.0%	85.5*	-107.9%	-6.3%	-21.4%	53.5*
Cc1cc(C)c2c(N)c(C(=O)Nc3ccccc3F)sc2n1	0.4%	41.1*	-8.0%	-1.6%	-1.4%	33.7*
Cc1ccc2c(COC(=O)CNC(=O)c3ccco3)cc(=O)oc2c1C	5.2%	nt	nt	nt	-3.2%	nt
C=CCn1c(C)cc(C(=O)COC(=O)c2ccc3c(c2)NC(=O)CS3)c1C	-9.8%	39.5*	13.4%	-1.2%	20.5%	18.4*
Cc1cc(SCC(=O)c2ccccc2)nc(C)n1	0.8%	117.1*	-11.2%	?	-6.5%	31.7*
COCC(=O)N(C)c1nnc(-c2cnccn2)s1	2.5%	15.3	5.6%	1.1%	3.9%	-1.7
O=C(COC(=O)c1cccs1)NCc1ccccc1	-2.9%	38.0	-18.5%	-1.0%	-9.6%	25.2*
CC(=O)Nc1ccc(NC(=O)C(C)OC(=O)CCN=C2NS(=O)(=O)c3ccccc32)cc1 (stereo not drawn)	-10.5%	9.4	8.2%	-1.4%	-0.2%	0.9
Cc1ncc(CSc2ccccc2N)c(CO)c1O	nt	nt	5.6%	nt	nt	nt
CC(C)(C)c1ccc(OCc2ccc(C(=O)Nc3cccnc3)o2)cc1	2.7%	157.2*	0.3%	-1.5%	-10.4%	75.4*
CCCNC(=O)c1cc(Cl)c(NC(=O)C2=CSCCO2)cc1OC	0.0%	19.1*	4.8%	-8.1%	-3.1%	20.2
COc1ccccc1CN1CC(C(=O)NCc2cc(F)ccc2C)CCC1=O (stereo not drawn)	-0.2%	40.2*	-0.2%	-3.2%	-5.4%	31.9*
COC(=O)c1c(C)[nH]c(O)c1C=Nc1ccc(C(C)C)cc1	-12.3%	38.6*	-35.0%	1.6%	-24.5%	22.4*
COc1ccc(NC(=O)Cn2c(=O)n(CCC(=O)NCc3ccccc3OC)c(=O)c3ccccc32)cc1Cl	0.8%	nt	nt	nt	nt	nt
CCOc1ccccc1C=Nc1ccccc1C(=O)Nc1ccccc1	-1.4%	68.4*	7.7%	2.9%	-2.2%	16.1*
COc1ccc(NS(=O)(=O)c2cccc(-c3nnc(-c4ccccc4)o3)c2)cc1	-14.9%	56.6*	-20.9%	-9.4%	-11.5%	14.8*
O=C1CSC2=NCN(c3ccc4c(c3)OCO4)CN12	-15.5%	96.3*	3.9%	-1.8%	4.0%	34.9*
COc1ccc(-n2c(Cc3cccn3C)nnc2SCC(=O)Nc2cccc(OC)c2)cc1	-0.9%	-12.4	-3.1%	-0.4%	-20.4%	-1.1
Cc1ccc(S(=O)(=O)NNC(=S)Nc2ccccc2)cc1	-5.3%	23.0	-12.8%	3.8%	-3.6%	23.5*
SMILES	TbPYK inhibitor	Shiga toxin inh	NS1 function inh	LmPK inhibitor	SARS PLP yeast	Cycloheximide cs
COc1ccc(NC(=O)c2ccc([N+](=O)[O-])s2)c([N+](=O)[O-])c1	-1.7%	46.1*	nt	1.2%	0.2%	24.9
Cn1cnc(S(=O)(=O)N2CCCCC2c2cc(C(=O)Nc3cccc(C#N)c3)no2)c1 (stereo not drawn)	-4.6%	nt	nt	nt	nt	nt
CCOc1ccccc1NS(=O)(=O)c1ccc2c(c1)N(C)CCO2	5.3%	34.3	-8.2%	7.4%	2.2%	-3.5
Cc1ccc2nc(N3C(=O)C(O)=C(C(=O)c4ccco4)C3c3cccs3)sc2c1 (stereo not drawn)	-10.2%	68.4*	-45.0%	2.5%	-17.0%	34.2*
COc1ccc(/C=N/NC(=O)c2ccc3nc[nH]c3c2)c(OC)c1	3.5%	-3.5	1.7%	8.4%	6.7%	-0.4
O=C1NC(c2cccs2)Nc2ccccc21 (stereo not drawn)	?	37.9*	-45.1%	3.8%	0.9%	20.7*
O=C(Nc1ccc(Br)cc1)Nn1cnnc1	-4.3%	21.2	-8.2%	-4.7%	0.1%	11.5*
CCCCCCCC/C=C\CCCCCCCC(=O)OC[C@@H](COP(O)(O)=S)OC	nt	-1.4	nt	nt	nt	5.5
CC1=C(O)C(=O)C=C2C1=CC=C1C2(C)CCC2(C)C3CC(C)(C(=O)O)CCC3(C)CCC12C (stereo not drawn)	35.5µM*	nt	nt	nt	nt	nt
CCc1nc2ccc(C(=O)NCc3ccc(OC)cc3)cn2c1N(CCC(C)C)CCN(C)C	-1.6%	nt	nt	nt	nt	nt
O=C(N/N=C/c1ccccn1)c1ccccc1	-0.6%	70.5*	-11.2%	-10.2%	-5.6%	47.8*
O=C(Nc1ccccc1)N(CCN1CCOCC1)Cc1ccccc1F	-3.8%	-3.1	1.3%	-4.7%	2.1%	15.2*
Nc1c(Br)cc(Br)c2c1-c1ccc([N+](=O)[O-])cc1C2	3.4%	nt	nt	nt	nt	nt
Cc1ccc2[nH]c(C)c(CCNC(=O)c3cc4cc(Br)ccc4oc3=O)c2c1	2.6%	nt	nt	nt	nt	nt
COc1ccc(NC(=S)NCC(c2ccco2)N2CCCC2)cc1 (stereo not drawn)	-0.6%	4.7	nt	0.8%	-7.3%	6.4
COc1ccc(N2C[C@H](Cc3ccccc3)[C@@H](CC(=O)Nc3ccccc3)C2=O)cc1	0.8%	nt	nt	nt	nt	nt
O=c1oc(Nc2ccccc2F)nc2ccccc12	3.9%	52.5*	-7.4%	-10.7%	6.3%	33.6*
O=C1CN(C(=O)COc2c(F)c(F)cc(F)c2F)c2ccccc2N1	2.6%	-0.5	-4.4%	-1.3%	7.4%	-3.0
CC(C)=C[C@H]1[C@@H](C(=O)OCc2cc3c(cc2Cl)OCO3)C1(C)C	nt	nt	-12.9%	nt	nt	nt
Cc1ccc(C(NC(=O)NN2CCN(C)CC2)C(Cl)Cl)cc1F (stereo not drawn)	2.1%	78.7*	-3.0%	1.4%	2.1%	31.7*
Cc1cc(N)n(-c2cc(C)c3ccccc3n2)n1	-7.3%	78.6*	nt	?	-1.7%	46.3*
CNC(=O)c1cc2c(s1)-c1ccccc1CC2	-4.7%	99.8*	-31.3%	3.9%	-4.3%	48.8*
COc1cc(NC(=O)Nc2nnc(N3CCCCCC3)s2)cc(OC)c1	-11.8%	nt	nt	nt	nt	nt
Cc1ccccc1-c1noc(-c2ccccc2F)n1	0.2%	68.0*	6.1%	?	3.5%	35.6*
c1ccc(CSc2ccc(-c3cccs3)nn2)cc1	-12.1%	40.1*	-0.9%	-4.7%	1.4%	31.0*
CCOc1cccc2cc(-c3cn4cc(C)ccc4n3)c(=O)oc12	3.8%	36.4*	-8.3%	0.4%	-0.9%	14.3
CCOc1cc(C=O)ccc1OCCSc1ccc(C)cc1	-11.9%	25.6	-30.9%	3.2%	-17.9%	23.1
